AmpC nodet inh: AmpC beta-lactamase inhibition, detergent-free assay; hit rate 1.8% among 71,000; Potency, µM (series often up to 28.7 µM), inactives show at the top dose activity change, negative = inhibition; AmpC nitrocefin hydrolysis, absorbance 480 nm, no detergent; also: % of control where 0% means no effect
Target sequence (P00811 whole entry, looked up): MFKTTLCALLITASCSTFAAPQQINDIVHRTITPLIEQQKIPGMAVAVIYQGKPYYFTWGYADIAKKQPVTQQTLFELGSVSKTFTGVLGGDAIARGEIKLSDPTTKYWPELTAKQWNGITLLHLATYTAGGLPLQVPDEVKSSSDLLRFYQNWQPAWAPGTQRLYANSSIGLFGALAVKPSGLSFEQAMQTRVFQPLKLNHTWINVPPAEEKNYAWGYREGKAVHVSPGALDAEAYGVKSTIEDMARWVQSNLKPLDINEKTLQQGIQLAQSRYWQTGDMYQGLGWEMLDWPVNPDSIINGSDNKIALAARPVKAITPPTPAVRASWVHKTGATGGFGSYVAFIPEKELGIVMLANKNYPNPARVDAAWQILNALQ
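AmpC in 20 mM phosphate buffer pH 7.0 was preincubated 15 min at room temperature with compounds. Nitrocefin (800 uM stock) was then added and hydrolysis followed at 480 nm every 20 s for 4 min.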
SmPrx2 inh: Schistosoma mansoni Prx2 inhibition | Potency, µM | hit rate 0.07% among 65,000 | S. mansoni Prx2 activity coupled to TGR/GSH (TGR is thioredoxin glutathione reductase), NADPH fluorescence loss, qHTS
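Activity is read as the drop in NADPH fluorescence (365/450 nm), recorded every 30 sec for 8 min after H2O2 addition. Prx2 is coupled to TGR-driven NADPH oxidation through glutathione, in phosphate buffer pH 7.4.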
Anthrax LT inh: blocks cellular internalization of anthrax lethal toxin; Cells, anthrax lethal toxin internalization, FRET ratio (460/530); Potency, µM (top dose mostly 40 µM), for inactives: top-dose activity change, negative = inhibition, hits mostly inhibitors; hit rate 0.67% among 70,000; AID 912; also: % is scaled to controls: 0 for no effect and ±100 for the full control effect; nearly all actives have a fitted effect of over 50% in size
AmpC inh det: AmpC beta-lactamase inhibition, detergent assay | P00811 | purified AmpC, nitrocefin hydrolysis with detergent | AID 584 | Potency, µM (series often up to 28.7 µM), without a hit: at the highest dose activity change, negative = inhibition | hit rate 0.09% among 71,000; active = well fitted curve in the direction sought with a large enough effect; inconclusive = small, poorly fitted or top-dose-only effect; also: % is scaled to controls: 0 for no effect and ±100 for the full control effect
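E. coli AmpC (5.3 nM) in 20 mM phosphate pH 7.0 with 0.01% Triton X-100, preincubated 15 min RT with compound; nitrocefin (2 uL of 800 uM stock) hydrolysis followed by 480 nm absorbance every 20 s over 4 min.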
* hit, by the source's call; ? = inconclusive; . = no result given; [ ] = remark or other dose. An excerpt weighted towards active compounds, which were near 2.4% of everything screened. Unless noted, calls follow the shape of the full dose curve. Potency is read from the fitted curve at half-maximal effect.

SMILES | AmpC nodet inh | SmPrx2 inh | Anthrax LT inh | AmpC inh det
NS(=O)(=O)C[C-]1C=C[CH]([Sb-]([Cl])([Cl])([Cl])([Cl])[Cl])C=C1.c1ccncc1 (configuration not stated) | 4%[5.75 µM] | ? | 1%[8 µM] | -4%[5.75 µM]
O=C(NCc1ccc(Cl)cc1)c1cc(-c2cccs2)on1 | 7.9µM* | >57 | 3% | 19%
CC(C)(C)OC(=O)N[C@@H](Cc1ccccc1)c1nnc(SCC(=O)O)o1 | -4% | >57 | ? | 12%
O=c1c(-c2ccc3c(c2)OCCO3)coc2c(CN3CCOCC3)c(O)ccc12 | 4% | >57 | -18% | 12%
c1c[nH]cn1 | -7% | . | . | 11%
COc1ccc(C(C)N2CC34C=CC(O3)C(C(=O)OCC(C)C)C4C2=O)cc1 (configuration not stated) | 4µM*[single pt active] | >57 | -9% | 15%
CC(C)CN(CC(C)C)c1nnc(N)s1 | 4µM*[single pt active] | >57 | 0% | 26%
COc1ccc(Br)cc1C1CC(=O)N2CN(C)CSC2=C1C#N (configuration not stated) | 4µM*[single pt active] | >57 | -12% | 13%
COc1cccc(-c2ccc3ncnc(N(C)C)c3c2)c1 | 6.3µM* | >57 | ? | 10µM*
COCCNC(=O)CSc1nc2cc(OC)c(OC)cc2c(=O)n1Cc1ccco1 | 40% | >57 | 6% | -1%
CON(C)C(=O)c1nnc2c(n1)[nH]c1ccccc12 | . | . | 1%[1.6 µM] | .
C[N+](C)(C)CC(=O)N/N=C\c1ccncc1 | -7%[5.75 µM] | >57 | -4%[8 µM] | -5%[5.75 µM]
NC(N)=N[C@H](CCC(=O)O)C(=O)O | 7% | >57 | 13% | -8%
Cc1occc1C(=O)n1nnc2ccccc21 | 10µM* | >57 | -21% | 10µM*
O=C1C(Cl)=C(Cl)C(=O)C(Cl)=C1Cl | 13µM* | . | ? | -24%
CC(C)(C)c1cc(/C=C(\C#N)C(N)=S)cc(C(C)(C)C)c1O | -1% | >57 | 7.9µM* | -1%
CC(=O)O/C(=C1/C[C@H]2[C@@H]3CC=C4C[C@@H](OC(C)=O)CC[C@]4(C)[C@@H]3CC[C@]2(C)C1=O)C(F)(F)F | -5%[5.75 µM] | >57 | ? | -4%[5.75 µM]
COc1nc(Nc2ccc3c(c2)OCO3)nc(OC)n1 | 4µM*[single pt active] | >57 | -1% | 11%
COc1ccc(-c2cnc(SCC(=O)Nc3ccc4c(c3)OCO4)n2Cc2ccco2)cc1 | -11% | >57 | ? | -3%
COc1ccc(OC)c(NC(=O)c2nnn(Cc3ccc(Br)cc3F)c2N)c1 | 3.2µM*[single pt active] | ? | ? | 13%
C[C@H](O)[C@H](O)[C@@H](O)c1cnc2nc(N)[nH]c(=O)c2n1 | 1% | >57 | ? | 1%
Cc1cc(NC(=O)CSc2c3c(nc4ccccc24)CCC3)no1 | 4µM*[single pt active] | >57 | ? | 12%
CN1CCN(CCCNC(=O)c2cc3c(=O)n(C)c4ccccc4c3s2)CC1 | 33% | >57 | 10µM* | 5%
CC(=O)Nc1cccc(NC(=O)CSc2ncc(-c3ccc(Cl)cc3)n2Cc2ccco2)c1 | 64% | >57 | 13µM* | -5%
COC(=O)c1ccc2c(=O)n(Cc3ccco3)c(SCC(=O)Nc3ccc(C)c(Cl)c3)nc2c1 | 13µM* | >57 | -4% | -2%
SMILES | AmpC nodet inh | SmPrx2 inh | Anthrax LT inh | AmpC inh det
Cn1c(NCc2ccccc2Cl)nc2ccccc21 | 4µM*[single pt active] | >57 | -24% | 10%
N[C@@H](Cc1ccccc1)P(=O)(O)O | 3%[5.75 µM] | >57 | -14%[8 µM] | -4%[5.75 µM]
O=C(N1CCOCC1)N1CCN(c2ccccc2F)CC1 | 4µM*[single pt active] | >57 | -9% | 12%
CC1=C2C(=O)[C@@H]3[C@@H](CC=C4C[C@@H](O)CC[C@@]43C)[C@H]2CC[C@@]12O[C@H]1C[C@H](C)CN[C@H]1[C@@H]2C | 14%[5.75 µM] | >57 | ? | -4%[5.75 µM]
CC(C)CN(CCCNC(=O)CC1Oc2ccccc2NC1=O)CC(C)C (configuration not stated) | -10% | >57 | -3% | -7%
CC(C)c1ccc(C2CC(=O)N3CN(C)CSC3=C2C#N)cc1 (configuration not stated) | 4µM*[single pt active] | >57 | -8% | 11%
Nc1ccc(CCNc2ncnc3c2ncn3[C@@H]2O[C@@H](CO)[C@H](O)[C@@H]2O)cc1 | -4% | >57 | 2% | 0%
Cc1cccc(NS(=O)(=O)c2cc(C(=O)OCC(=O)Nc3cc(C)on3)ccc2C)c1 | ? | >57 | -24% | 0%
CN(CCC(=O)O)C1=Nc2ccc(Cl)cc2C(c2ccccc2)=[N+]([O-])C1 | -9%[5.75 µM] | >57 | ? | 0%[5.75 µM]
CCN1CCN(c2ncnc3ccc(Br)cc23)CC1 | -8% | >57 | -15% | -4%
CCCSc1nc(C)c(-c2csc(C(C#N)=C3CCCC3)n2)cc1C#N | 13µM* | >57 | -12% | 0%
Cn1c(C(=O)NCCN2CCN(Cc3ccccc3)CC2)cc2c(=O)n(C)c3ccccc3c21 | ? | >57 | -2% | 7%
